Reference: PubChem BioAssay
Records with an inconclusive call do not appear. Calls of active or inactive are those of the source.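 The calls were made as follows, unless noted: active = inhibition above 50%, about 3 SD of the validation set; inactive = the rest.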

Experiments:
[1] = rapamycin-like changes in RPL19A-GFP expression – cell-based, S. cerevisiae, multiplex flow cytometry, primary screen (AID 1862; in the data active = percent of DMSO control GFP below about 86%;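 also: lower values mimic rapamycin by blocking the RPL19A rise seen in DMSO cells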); conditions: S. cerevisiae RPL19A-GFP strain, flow cytometry fluorescence, 3 h; at 10 µM; stronger effect = lower value
[2] = TOR pathway GLN3 branch reporter MEP2-GFP changes – S. cerevisiae, multiplex flow cytometry, primary screen (AID 1867;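 active = GFP response, as percent of the DMSO control, above the screen-wide mean plus 3 SD, about 139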;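 also: median GFP channel fluorescence of barcode-gated MEP2-GFP cells measured by flow cytometry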); conditions: S. cerevisiae MEP2-GFP strain, 3 h, at 10 µM, stronger effect = higher value, 100% means same as DMSO wells
[3] = TOR pathway RTG branch CIT2 reporter changes – S. cerevisiae, GFP fusion, multiplex flow cytometry, primary screen (AID 1870;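 active = percent response above a set limit, the screen-wide mean plus 3 SD, cut at about 130% in these data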;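 also: barcoded CIT2-GFP strain pooled with four other GFP strains with rapamycin as positive control; median GFP fluorescence per well over plate mean of DMSO wells so 100% = DMSO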); conditions: S. cerevisiae CIT2-GFP expression, 3 h, at 10 µM, stronger effect = higher value
[4] = TOR pathway LAP4-GFP level changes – S. cerevisiae, multiplex flow cytometry, primary screen (AID 1873;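 active = GFP signal, as percent of the solvent control, above the screen mean plus 3 SD, about 149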); conditions: S. cerevisiae LAP4-GFP expression, 3 h, at 10 µM, stronger effect = higher value
[5] = yeast AGP1-GFP level changes, GLN3 branch – cell-based, multiplex flow cytometry, S. cerevisiae, primary screen (AID 1887;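 active = GFP signal above the screen-wide mean plus 3 SD, that is over about 124.5% of the solvent control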;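 also: AGP1-GFP fusion strain of S. cerevisiae within a five-strain barcoded multiplex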); conditions: 3 h, at 10 µM, stronger effect = higher value
[6] = reduced mouse 2C T cell binding to pMHC/ICAM-1 vesicles – MLPCN validation set, flow cytometry, LFA-1/ICAM-1 modulator project, pilot screen (AID 2523;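 active = response below a set limit, under 55% cells CD8-positive and vesicle-bound, and CD8 cells' 90th-percentile brightness under 279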;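 as to vesicle binding response: mean PE anti-B7-1 fluorescence of CD8+ cells relative to row control; 100% = QL9-loaded vesicles with DMSO vehicle in the same plate row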); conditions: 2C mouse CD8+ T cells, at 7 µM, stronger effect = lower value; double positive events: measured here: CD8+/vesicle+ event percentage
[7] = molecular target: Integrin beta-1 (Homo sapiens) + Integrin alpha-4 (Homo sapiens) (UniProt P13612+P05556); assay: alpha4beta1 integrin LIBS antibody binding reduction – U937 cells, HUTS-21 mAb, flow cytometry, validation set, VLA-4 allosteric modulator project, pilot screen (AID 2674); conditions: HUTS-21 LIBS mAb binding, at 6.7 µM, stronger effect = higher value, binding induced by LDV ligand;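 also: antibody binding induced by the VLA-4 ligand LDV present at three times its Kd; 0% = LDV ligand with antibody and no compound and 100% = antibody without LDV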
Sequence of Integrin beta-1 (Homo sapiens) + Integrin alpha-4 (Homo sapiens) (P05556 whole entry, looked up): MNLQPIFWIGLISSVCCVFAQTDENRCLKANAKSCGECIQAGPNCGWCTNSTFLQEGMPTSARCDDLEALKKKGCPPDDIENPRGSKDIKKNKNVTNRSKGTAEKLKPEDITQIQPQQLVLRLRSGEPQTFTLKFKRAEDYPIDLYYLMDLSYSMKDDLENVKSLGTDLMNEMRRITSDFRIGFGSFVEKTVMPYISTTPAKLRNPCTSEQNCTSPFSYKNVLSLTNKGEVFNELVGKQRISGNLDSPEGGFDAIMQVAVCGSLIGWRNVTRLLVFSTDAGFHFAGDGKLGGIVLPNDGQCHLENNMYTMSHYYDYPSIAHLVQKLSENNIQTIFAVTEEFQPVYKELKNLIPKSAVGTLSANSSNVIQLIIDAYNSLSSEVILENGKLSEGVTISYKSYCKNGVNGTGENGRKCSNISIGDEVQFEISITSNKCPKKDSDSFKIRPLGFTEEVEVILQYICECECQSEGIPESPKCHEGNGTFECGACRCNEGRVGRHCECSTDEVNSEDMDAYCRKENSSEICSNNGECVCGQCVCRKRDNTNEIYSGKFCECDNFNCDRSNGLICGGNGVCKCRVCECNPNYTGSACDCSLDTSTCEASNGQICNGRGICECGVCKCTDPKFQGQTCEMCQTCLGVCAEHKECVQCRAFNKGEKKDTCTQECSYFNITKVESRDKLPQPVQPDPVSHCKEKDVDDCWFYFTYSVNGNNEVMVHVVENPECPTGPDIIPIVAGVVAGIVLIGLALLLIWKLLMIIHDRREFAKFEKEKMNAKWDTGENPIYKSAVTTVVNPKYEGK
Sequence of Integrin beta-1 (Homo sapiens) + Integrin alpha-4 (Homo sapiens) (P13612 whole entry, looked up): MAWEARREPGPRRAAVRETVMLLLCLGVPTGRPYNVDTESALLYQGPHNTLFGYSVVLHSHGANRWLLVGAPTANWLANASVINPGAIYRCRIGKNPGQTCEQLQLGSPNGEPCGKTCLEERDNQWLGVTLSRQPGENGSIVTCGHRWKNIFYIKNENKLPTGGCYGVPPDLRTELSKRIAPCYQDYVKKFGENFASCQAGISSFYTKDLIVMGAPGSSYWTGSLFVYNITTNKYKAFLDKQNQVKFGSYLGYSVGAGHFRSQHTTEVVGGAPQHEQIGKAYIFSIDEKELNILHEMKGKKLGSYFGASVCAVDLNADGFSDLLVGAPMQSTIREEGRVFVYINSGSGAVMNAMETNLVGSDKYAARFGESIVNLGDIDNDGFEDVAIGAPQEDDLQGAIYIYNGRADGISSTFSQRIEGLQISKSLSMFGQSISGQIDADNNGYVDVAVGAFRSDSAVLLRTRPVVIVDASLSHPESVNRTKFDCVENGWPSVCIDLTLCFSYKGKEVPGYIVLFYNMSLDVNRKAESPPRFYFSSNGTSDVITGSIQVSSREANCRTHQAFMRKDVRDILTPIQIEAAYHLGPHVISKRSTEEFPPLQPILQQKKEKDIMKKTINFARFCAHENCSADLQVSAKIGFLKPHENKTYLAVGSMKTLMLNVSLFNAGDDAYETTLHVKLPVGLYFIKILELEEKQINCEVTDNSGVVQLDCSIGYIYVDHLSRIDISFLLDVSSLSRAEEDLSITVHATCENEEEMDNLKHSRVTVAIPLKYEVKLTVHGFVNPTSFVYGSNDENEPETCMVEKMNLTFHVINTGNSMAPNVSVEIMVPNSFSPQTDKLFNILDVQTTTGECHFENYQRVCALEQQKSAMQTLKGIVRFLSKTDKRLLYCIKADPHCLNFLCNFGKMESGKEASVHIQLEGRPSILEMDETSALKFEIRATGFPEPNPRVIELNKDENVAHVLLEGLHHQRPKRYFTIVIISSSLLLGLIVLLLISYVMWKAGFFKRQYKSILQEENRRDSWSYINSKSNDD

[8] = calorie-restriction mimetic ROS inhibitors, yeast – validation compound set, pilot screen (AID 2706;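 active = superoxide response below 65% of plate, a cut near 3 SD across the whole screen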;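 also: yeast exposed to compound for one week at 30 degrees C before staining; 100% = mean of all compound wells on the same plate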); conditions: S. cerevisiae aging, superoxide DHE fluorescence; at 10 µM; stronger effect = lower value
[9] = molecular target: Beta-adrenergic receptor kinase 1 (Homo sapiens) (UniProt P25098); assay: GRK2 binders displacing RNA aptamer, biochemical, validation, human GRK2, bead flow cytometry (AID 488806;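 active = aptamer binding inhibition above 30%, about 3 SD of noise from non-fluorescent compounds; inactive = inhibition at or below 30%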); conditions: bead-bound GRK2, FAM-aptamer displacement, at 10 µM, stronger effect = higher value
Sequence of Beta-adrenergic receptor kinase 1 (Homo sapiens) (P25098 whole entry, looked up): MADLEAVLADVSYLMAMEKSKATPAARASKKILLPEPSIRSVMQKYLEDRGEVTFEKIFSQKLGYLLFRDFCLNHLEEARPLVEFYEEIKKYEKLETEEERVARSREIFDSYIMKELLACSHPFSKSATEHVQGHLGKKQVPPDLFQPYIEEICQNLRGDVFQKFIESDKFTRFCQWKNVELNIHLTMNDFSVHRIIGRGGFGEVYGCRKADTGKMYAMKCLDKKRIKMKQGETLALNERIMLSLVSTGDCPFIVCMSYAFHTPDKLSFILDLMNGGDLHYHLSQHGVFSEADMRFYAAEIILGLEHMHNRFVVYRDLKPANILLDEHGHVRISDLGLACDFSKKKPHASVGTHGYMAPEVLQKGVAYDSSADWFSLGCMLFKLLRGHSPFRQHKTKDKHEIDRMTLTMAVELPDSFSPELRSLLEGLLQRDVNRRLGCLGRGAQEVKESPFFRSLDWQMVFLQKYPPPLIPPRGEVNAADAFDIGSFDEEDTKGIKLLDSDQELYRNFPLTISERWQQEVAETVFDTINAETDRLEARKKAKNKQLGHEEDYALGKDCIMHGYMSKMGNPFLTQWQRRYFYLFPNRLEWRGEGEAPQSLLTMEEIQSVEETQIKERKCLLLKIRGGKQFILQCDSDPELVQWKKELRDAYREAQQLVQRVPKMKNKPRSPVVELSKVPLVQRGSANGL

[10] = molecular target: Beta-2 adrenergic receptor (Homo sapiens) (UniProt P07550); assay: agonist-induced loss of surface beta2AR – cell-based, FAP fluorogen, flow cytometry, validation set, pilot screen (AID 504459;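 active = percent response above 42, roughly 3 SD of non-fluorescent test compounds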;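 also: agonist-driven loss of surface beta2AR via internalization measured by FAP dye flow cytometry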); conditions: Am2.2-beta2AR cells, at 10 µM, stronger effect = higher value
Sequence of Beta-2 adrenergic receptor (Homo sapiens) (P07550 whole entry, looked up): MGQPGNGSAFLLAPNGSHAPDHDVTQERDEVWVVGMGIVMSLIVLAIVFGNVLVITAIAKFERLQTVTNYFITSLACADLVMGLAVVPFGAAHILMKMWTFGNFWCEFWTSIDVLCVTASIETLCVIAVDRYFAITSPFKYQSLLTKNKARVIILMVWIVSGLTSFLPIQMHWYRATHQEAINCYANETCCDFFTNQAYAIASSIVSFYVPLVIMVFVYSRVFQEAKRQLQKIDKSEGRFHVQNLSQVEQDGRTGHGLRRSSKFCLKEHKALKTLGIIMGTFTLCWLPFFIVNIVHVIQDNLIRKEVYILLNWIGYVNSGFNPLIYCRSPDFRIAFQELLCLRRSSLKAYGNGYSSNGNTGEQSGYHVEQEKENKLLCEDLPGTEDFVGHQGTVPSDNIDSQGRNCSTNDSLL

[11] = molecular target: AP-2 complex subunit beta (Homo sapiens) (UniProt P63010); assay: beta-arrestin/AP2 interaction blockers – biochemical, validation set, GST-AP2 beads, flow cytometry, pilot screen (AID 504541;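 active = inhibition above 54%, about 3 SD of non-fluorescent compounds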;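 also: AP2 carries R879A mutation and is captured from E. coli lysate; bead-bound FITC arrestin peptide fluorescence measuring arrestin peptide binding to AP2; 0% = DMSO wells and 100% = excess unlabeled arrestin peptide control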); conditions: FITC arrestin peptide, at 10 µM, stronger effect = higher value, AP2 beta2 appendage fragment, R879A mutant
Sequence of AP-2 complex subunit beta (Homo sapiens) (P63010 whole entry, looked up, the tested form may be a part, one chain of several): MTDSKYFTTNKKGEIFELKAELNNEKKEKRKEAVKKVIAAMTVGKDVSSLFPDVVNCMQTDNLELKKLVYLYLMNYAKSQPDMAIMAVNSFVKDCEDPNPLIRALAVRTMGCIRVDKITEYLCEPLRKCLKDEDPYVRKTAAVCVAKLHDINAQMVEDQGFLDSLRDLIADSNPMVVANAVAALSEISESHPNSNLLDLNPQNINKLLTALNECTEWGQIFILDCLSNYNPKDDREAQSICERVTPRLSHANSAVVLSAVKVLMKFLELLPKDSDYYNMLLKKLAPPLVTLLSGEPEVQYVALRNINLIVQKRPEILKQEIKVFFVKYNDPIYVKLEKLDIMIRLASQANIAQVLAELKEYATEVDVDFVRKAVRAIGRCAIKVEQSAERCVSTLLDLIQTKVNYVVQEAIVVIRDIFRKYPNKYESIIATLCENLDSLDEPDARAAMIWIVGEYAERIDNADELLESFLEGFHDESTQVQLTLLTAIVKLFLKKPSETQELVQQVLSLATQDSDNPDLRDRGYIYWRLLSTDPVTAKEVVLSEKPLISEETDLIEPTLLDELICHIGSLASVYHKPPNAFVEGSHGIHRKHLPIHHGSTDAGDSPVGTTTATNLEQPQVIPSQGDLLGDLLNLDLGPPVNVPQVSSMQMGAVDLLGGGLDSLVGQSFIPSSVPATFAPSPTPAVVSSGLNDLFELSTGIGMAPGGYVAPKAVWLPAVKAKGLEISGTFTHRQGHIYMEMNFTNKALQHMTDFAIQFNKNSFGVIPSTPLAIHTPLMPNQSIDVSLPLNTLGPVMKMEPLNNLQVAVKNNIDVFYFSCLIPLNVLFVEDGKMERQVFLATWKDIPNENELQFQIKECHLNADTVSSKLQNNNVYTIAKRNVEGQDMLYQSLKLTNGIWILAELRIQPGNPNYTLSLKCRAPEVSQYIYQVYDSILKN

[12] = cytosolic pH regulators acting via V-ATPase – S. cerevisiae, pHLuorin, HTS validation (AID 504600; in the data active = response above about 15%;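 also: plate controls were DMSO for no effect and reference compound for full effect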); conditions: V-ATPase proton transport, at 10 µM, stronger effect = higher value
[13] = system: anti-desmoglein-3 scFv antibody binding to human DSG3; assay: blockers of pathogenic pemphigus antibody–desmoglein-3 binding – biochemical, validation compound set, bead-based, flow cytometry, pilot screen (AID 588368;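 active = binding below the plate cutoff, the plate median minus 3 SD, with a reading above zero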;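 also: signal is the median channel fluorescence of bead-bound GFP antibody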); conditions: Protein G beads, DSG3-Fc, scFv-GFP binding, at 10 µM, stronger effect = lower value
[14] = Nile Red efflux blockade in pump-expressing yeast – validation compound set, multiplex, phenotypic, pilot screen (AID 588506;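 active = efflux inhibition above 0.42, the validation set average plus 4 SD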;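 also: Nile Red retained in cells so higher fluorescence means more efflux inhibition; 0 = negative control wells and 1 = enniatin B 25 µM full block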); conditions: S. cerevisiae pump-expressing triplex, Nile Red efflux flow cytometry; at 10 µM; stronger effect = higher value; the pumps come from Candida albicans
[15] = molecular target: ATP-binding cassette sub-family B member 6 (Homo sapiens) (UniProt Q9NP58); assay: blockers of ABCB6-driven porphyrin uptake – K562-ABCB6 cells, flow cytometry, validation set, pilot screen (AID 588550;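 active = inhibition above the screen-wide mean plus 3 SD, about 51%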;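 also: 0% = DMSO wells and 100% = benzethonium chloride 70 µM positive control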); conditions: K562-ABCB6 porphyrin accumulation, 1 h, at 10 µM, stronger effect = higher value
Sequence of ATP-binding cassette sub-family B member 6 (Homo sapiens) (Q9NP58 whole entry, looked up): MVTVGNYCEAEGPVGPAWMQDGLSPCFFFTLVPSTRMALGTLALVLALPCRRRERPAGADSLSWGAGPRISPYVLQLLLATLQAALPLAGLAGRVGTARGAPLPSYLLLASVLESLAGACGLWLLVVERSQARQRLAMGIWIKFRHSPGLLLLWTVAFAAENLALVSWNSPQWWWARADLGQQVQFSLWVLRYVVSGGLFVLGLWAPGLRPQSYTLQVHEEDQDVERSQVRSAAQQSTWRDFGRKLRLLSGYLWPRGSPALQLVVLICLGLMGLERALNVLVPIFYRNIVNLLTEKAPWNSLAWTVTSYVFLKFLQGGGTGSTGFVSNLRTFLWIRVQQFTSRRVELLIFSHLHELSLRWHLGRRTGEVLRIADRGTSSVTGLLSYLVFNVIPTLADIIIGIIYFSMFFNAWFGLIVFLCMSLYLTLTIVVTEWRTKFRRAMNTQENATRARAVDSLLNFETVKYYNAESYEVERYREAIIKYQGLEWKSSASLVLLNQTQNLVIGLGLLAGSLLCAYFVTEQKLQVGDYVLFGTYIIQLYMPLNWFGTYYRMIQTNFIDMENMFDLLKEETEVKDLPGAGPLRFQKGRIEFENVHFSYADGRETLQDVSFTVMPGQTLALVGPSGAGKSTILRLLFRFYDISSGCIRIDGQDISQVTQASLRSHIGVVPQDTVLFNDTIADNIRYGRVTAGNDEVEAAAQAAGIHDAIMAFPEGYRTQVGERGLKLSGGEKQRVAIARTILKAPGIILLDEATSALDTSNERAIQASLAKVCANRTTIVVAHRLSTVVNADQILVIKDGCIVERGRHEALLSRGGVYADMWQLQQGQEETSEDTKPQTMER

[16] = AML differentiation inducers, ER-HoxA9 marrow cells – cell-based, GFP/MAC1 double positive, flow cytometry, validation set, primary screen (AID 588685;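 active = differentiation response of at least 50%, scaled between solvent and reference control, from cells with both markers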;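 also: compound exposure lasts four days before antibody staining and flow analysis; 0% = DMSO wells and 100% = 5 µM fulvestrant positive control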); conditions: stronger effect = higher value, normalized: vehicle 0, fulvestrant 100

SMILES | percent of DMSO control GFP [1] | GFP response vs DMSO [2] | percent response of DMSO control [3] | GFP response vs DMSO [4] | GFP response, % of DMSO [5] | double positive events [6] [%] | vesicle binding response [6] | inhibition [7] | superoxide response (% of plate) [8] | aptamer binding inhibition [9] | response [10] | inhibition [11] | response [12] | binding (% of control) [13] | efflux inhibition (fraction of control) [14] | inhibition [15] | differentiation response [16]
Cn1c([N+](=O)[O-])cnc1COC(N)=O | 92.8% (inactive) | 136% (inactive) | 103% (inactive) | 83.6% (inactive) | 88.9% (inactive) | 62.7 | 157% (inactive) | 8.4% (inactive) | 98.7% (inactive) | 4% (inactive) | 5.28% (inactive) | -5.93% (inactive) | -3.52% (inactive) | 105% (inactive) | -0.35 (inactive) | 11% (inactive) | -3.28% (inactive)
CCC(NC(C)C)C(O)c1ccc(O)c(O)c1 (stereo not drawn) | 103% (inactive) | 102% (inactive) | 100% (inactive) | 104% (inactive) | 112% (inactive) | 60.7 | 170% (inactive) | -11.3% (inactive) | 86.8% (inactive) | 4% (inactive) | 46% (active) | -1.15% (inactive) | 0.42% (inactive) | 105% (inactive) | -0.04 (inactive) | 2% (inactive) | -0.06% (inactive)
COc1ccc(C2C3=C(OC(C)=O)c4ccccc4C3=Nc3c2c(=O)n(C)c(=O)n3C)cc1 (stereo not drawn) | 105% (inactive) | 94.6% (inactive) | 106% (inactive) | 105% (inactive) | 103% (inactive) | 58.8 | 127% (inactive) | 1.59% (inactive) | 98.4% (inactive) | -1% (inactive) | -14.8% (inactive) | 0.59% (inactive) | -2.42% (inactive) | 102% (inactive) | -0.02 (inactive) | 4% (inactive) | -11.9% (inactive)
O=C(CNC(=O)OCc1ccccc1)Oc1cc2oc(=O)cc(-c3ccccc3)c2cc1Cl | 97.5% (inactive) | 107% (inactive) | 111% (inactive) | 107% (inactive) | 71.1% (inactive) | 61.1 | 423% (inactive) | -0.27% (inactive) | 207% (inactive) | 8% (inactive) | -13.2% (inactive) | 12.8% (inactive) | -27.5% (inactive) | 103% (inactive) | -0.09 (inactive) | 1% (inactive) | -4% (inactive)
O=C(N/C(=C/C=C\c1ccccc1)C(=O)N1CCOCC1)c1ccc(Br)cc1 | 98.4% (inactive) | 107% (inactive) | 100% (inactive) | 123% (inactive) | 115% (inactive) | 65.2 | 185% (inactive) | 2.29% (inactive) | 84.9% (inactive) | 1% (inactive) | -28% (inactive) | 6.94% (inactive) | 2.4% (inactive) | 103% (inactive) | 0.42 (inactive) | 2% (inactive) | -6.96% (inactive)
NS(=O)(=O)c1ccc(CNC(=O)c2cc(-c3ccccc3)nc3ccccc23)cc1 | 98.8% (inactive) | 109% (inactive) | 104% (inactive) | 95.3% (inactive) | 97.5% (inactive) | 59.3 | 220% (inactive) | -7.72% (inactive) | 104% (inactive) | 2% (inactive) | -8.54% (inactive) | 16% (inactive) | -3.46% (inactive) | 98% (inactive) | -0.1 (inactive) | 1% (inactive) | 5.13% (inactive)
COc1ccc(C(C)N2CC34C=CC(O3)C(C(=O)OCC(C)C)C4C2=O)cc1 (stereo not drawn) | 103% (inactive) | 107% (inactive) | 96.6% (inactive) | 92% (inactive) | 107% (inactive) | 63.5 | 5650% (inactive) | -10.8% (inactive) | 98.6% (inactive) | 1% (inactive) | -2.15% (inactive) | -17.5% (inactive) | 3.8% (inactive) | 96.9% (inactive) | 0.02 (inactive) | -4% (inactive) | -8.55% (inactive)
NC(=O)N1c2ccccc2CC(=O)c2ccccc21 | 103% (inactive) | 102% (inactive) | 102% (inactive) | 92.6% (inactive) | 102% (inactive) | 64.1 | 200% (inactive) | 6.95% (inactive) | 106% (inactive) | 2% (inactive) | 0.79% (inactive) | -3.95% (inactive) | -2.65% (inactive) | 97.3% (inactive) | -0.14 (inactive) | 2% (inactive) | -6.03% (inactive)
O=C(NCCO)c1ccc2[nH]c3ccccc3c2c1 | 98.4% (inactive) | 104% (inactive) | 102% (inactive) | 101% (inactive) | 101% (inactive) | 58.7 | 246% (inactive) | -0.45% (inactive) | 96.6% (inactive) | 2% (inactive) | -3.67% (inactive) | -8.91% (inactive) | 3.8% (inactive) | 98.7% (inactive) | 0.11 (inactive) | -1% (inactive) | 5.13% (inactive)
Cc1nc(N)sc1C(=O)N/N=C/c1ccco1 | 105% (inactive) | 107% (inactive) | 109% (inactive) | 114% (inactive) | 115% (inactive) | 62.5 | 145% (inactive) | -3.77% (inactive) | 89.3% (inactive) | -1% (inactive) | -0.95% (inactive) | 6.36% (inactive) | -5.39% (inactive) | 105% (inactive) | 0.08 (inactive) | -15% (inactive) | -4.57% (inactive)
CCOC(=O)c1cccc(P(C)(C)=O)c1 | 103% (inactive) | 97.2% (inactive) | 114% (inactive) | 90.1% (inactive) | 104% (inactive) | 62 | 67.6% (inactive) | 5.77% (inactive) | 109% (inactive) | 3% (inactive) | -6.13% (inactive) | -7.26% (inactive) | -2.31% (inactive) | 95.8% (inactive) | -0.04 (inactive) | -7% (inactive) | 6.11% (inactive)
COc1cccc(-n2c(C)c3c(OC)cccc(=O)c3c2C)c1 | 89.8% (inactive) | 140% (active) | 106% (inactive) | 85.8% (inactive) | 92.4% (inactive) | 49.9 | 53.8% (active) | -33.3% (inactive) | 109% (inactive) | 5% (inactive) | -3.28% (inactive) | 41% (inactive) | -5.84% (inactive) | 103% (inactive) | 0.12 (inactive) | 0% (inactive) | -4.91% (inactive)
CCC[C@@H]1C[C@@H](C(=O)N[C@H]([C@@H](C)O)[C@H]2O[C@H](SC)[C@H](O)[C@@H](O)C2O)N(C)C1 (stereo partly drawn) | 92.8% (inactive) | 120% (inactive) | 97.9% (inactive) | 80.9% (inactive) | 90.1% (inactive) | 66.2 | 177% (inactive) | 3.55% (inactive) | 99.1% (inactive) | 5% (inactive) | -3.92% (inactive) | -1.72% (inactive) | 3.43% (inactive) | 106% (inactive) | -0.17 (inactive) | 10% (inactive) | -4.09% (inactive)
Cc1ccc2c(c1)C(CCN)C(=O)N2Cc1ccccc1 (stereo not drawn) | 102% (inactive) | 104% (inactive) | 109% (inactive) | 96% (inactive) | 101% (inactive) | 66.6 | 234% (inactive) | -6.68% (inactive) | 106% (inactive) | -4% (inactive) | -2.03% (inactive) | 8.79% (inactive) | 0.57% (inactive) | 94.5% (inactive) | -0.14 (inactive) | 1% (inactive) | -2.69% (inactive)
COc1cc2c(cc1OC)CN(Cc1ccc(C)s1)CC2 | 102% (inactive) | 106% (inactive) | 105% (inactive) | 88.1% (inactive) | 98% (inactive) | 64.1 | 349% (inactive) | -13.9% (inactive) | 103% (inactive) | 4% (inactive) | -7.1% (inactive) | 14.8% (inactive) | -3% (inactive) | 101% (inactive) | 0.05 (inactive) | 4% (inactive) | 2.2% (inactive)
Cn1c(=O)c2c(ncn2CCO)n(C)c1=O | 102% (inactive) | 112% (inactive) | 116% (inactive) | 88.6% (inactive) | 101% (inactive) | 63.6 | 250% (inactive) | -32.3% (inactive) | 98.5% (inactive) | -2% (inactive) | 15.1% (inactive) | -1.93% (inactive) | 0.08% (inactive) | 106% (inactive) | -0.17 (inactive) | 6% (inactive) | 1.64% (inactive)
COc1ccc(C2C(C(=O)c3ccco3)=C(O)C(=O)N2CC2CCCO2)cc1 (stereo not drawn) | 102% (inactive) | 105% (inactive) | 104% (inactive) | 99.3% (inactive) | 95.3% (inactive) | 62.9 | 351% (inactive) | -7.72% (inactive) | 105% (inactive) | 3% (inactive) | -3.98% (inactive) | 25.3% (inactive) | -4.81% (inactive) | 98.9% (inactive) | 0.05 (inactive) | 3% (inactive) | -5.62% (inactive)
Cc1occc(=O)c1O | 92.4% (inactive) | 112% (inactive) | 110% (inactive) | 71% (inactive) | 86.1% (inactive) | 65.3 | 198% (inactive) | -5.18% (inactive) | 100% (inactive) | 1% (inactive) | -9.02% (inactive) | -5.01% (inactive) | -1.14% (inactive) | 98.1% (inactive) | -0.06 (inactive) | 3% (inactive) | -4.91% (inactive)
CC(C)CN1CCN(Cc2ccc(C#CC(C)(C)O)cc2)CC1CCO (stereo not drawn) | 92% (inactive) | 132% (inactive) | 102% (inactive) | 78.7% (inactive) | 86.6% (inactive) | 67.3 | 215% (inactive) | -8.09% (inactive) | 92.7% (inactive) | 0% (inactive) | -11.4% (inactive) | 29.9% (inactive) | -6.34% (inactive) | 98.3% (inactive) | 0.34 (inactive) | 9% (inactive) | -2.46% (inactive)
